Measured values from PubChem BioAssay.
For part of these data: Measured potencies and affinities stand elsewhere. The source made the active and inactive calls.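 How the source made its calls, unless noted: active means primary screen hit whose calcium fluorescence ratio, in both repeats, exceeds the weak agonist control mean by 3 SD; inactive means the rest.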

Tests used:
[1] = system: TRPC4 beta (transient receptor potential cation channel C4), mouse; experiment: activators of mouse TRPC4 channel, confirmation, cell-based, Fluo4 calcium, HEK293 TRPC4beta/mu-opioid, duplicates, 10 µM (AID 2426;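 active means fluorescence ratio normalized to control raised more than 50% in primary screen plus both repeat runs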;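 further: percent rise of integrated ratio over buffer wells lacking compound which define 0%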); conditions: Fluo4 calcium fluorescence, at 10 µM; hits give high values
[2] = system: transient receptor potential cation channel C4 beta (TRPC4), mouse; experiment: activators of mouse TRPC4 channel, confirmation, cell-based, second round, Fluo4, HEK293 TRPC4beta/mu-opioid, 1 µM (AID 2461;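 active means primary screen active and over 50% activation in each of two duplicate runs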;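 on activation: 0% = wells without test compound as baseline of integrated fluorescence ratio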); conditions: Fluo4 calcium fluorescence, at 1 µM; hits give high values
[3] = system: TRPC4 (transient receptor potential cation channel C4 beta), mouse; experiment: positive allosteric modulators of mouse TRPC4, confirmation, cell-based, second round, Fluo-4, HEK293 TRPC4beta/mu-opioid, 1 µM (AID 2554;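 active means primary screen hit whose fluorescence ratio, in both repeats, exceeds the weak agonist control mean by 3 SD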); conditions: DAMGO EC20, Fluo-4 calcium flux, at 1 µM; hits give high values
[4] = system: TRPC4 beta (transient receptor potential cation channel C4), mouse; experiment: positive allosteric modulators of mouse TRPC4, confirmation, cell-based, Fluo-4, HEK293 TRPC4beta/mu-opioid (AID 2555); conditions: DAMGO EC20, Fluo-4 calcium flux, at 10 µM; hits give high values
[5] = molecular target: Short transient receptor potential channel 4 (Mus musculus) (UniProt Q9QUQ5); experiment: inhibitors of mouse TRPC4 channel, confirmation, cell-based, Fluo4, HEK293 TRPC4beta/mu-opioid (AID 2636;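 active means calcium signal cut by more than 3 SD below the full-agonist control yet still positive, in both repeats and the earlier primary screen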); conditions: DAMGO, Fluo4 calcium flux, at 10 µM; hits give high values
Chain of Short transient receptor potential channel 4 (Mus musculus) (Q9QUQ5 whole entry, looked up): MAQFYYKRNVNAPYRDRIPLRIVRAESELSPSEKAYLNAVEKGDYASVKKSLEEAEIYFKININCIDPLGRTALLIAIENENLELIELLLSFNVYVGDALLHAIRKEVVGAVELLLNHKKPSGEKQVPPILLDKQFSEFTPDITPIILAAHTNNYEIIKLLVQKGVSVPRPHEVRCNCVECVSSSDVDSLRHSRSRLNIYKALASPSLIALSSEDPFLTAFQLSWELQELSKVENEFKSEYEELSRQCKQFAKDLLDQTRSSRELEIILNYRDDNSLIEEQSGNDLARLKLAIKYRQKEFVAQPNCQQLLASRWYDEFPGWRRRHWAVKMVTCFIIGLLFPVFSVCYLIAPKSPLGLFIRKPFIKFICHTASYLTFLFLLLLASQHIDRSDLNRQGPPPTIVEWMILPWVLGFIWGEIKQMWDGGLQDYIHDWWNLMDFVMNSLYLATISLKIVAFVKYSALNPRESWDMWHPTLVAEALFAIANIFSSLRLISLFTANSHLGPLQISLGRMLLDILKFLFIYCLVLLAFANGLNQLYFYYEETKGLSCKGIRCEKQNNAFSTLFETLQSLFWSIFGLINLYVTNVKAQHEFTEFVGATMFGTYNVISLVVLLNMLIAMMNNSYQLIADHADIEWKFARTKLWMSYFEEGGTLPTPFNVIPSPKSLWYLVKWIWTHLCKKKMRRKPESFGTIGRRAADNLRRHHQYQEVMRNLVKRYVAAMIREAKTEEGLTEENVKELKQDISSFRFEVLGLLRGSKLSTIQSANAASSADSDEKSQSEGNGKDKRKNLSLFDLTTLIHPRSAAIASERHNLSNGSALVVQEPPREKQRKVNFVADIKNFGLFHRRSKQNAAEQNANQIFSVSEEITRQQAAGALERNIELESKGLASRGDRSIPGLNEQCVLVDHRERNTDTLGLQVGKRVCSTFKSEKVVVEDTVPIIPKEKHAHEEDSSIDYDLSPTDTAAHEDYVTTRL

[6] = molecular target: Short transient receptor potential channel 4 (Mus musculus) (UniProt Q9QUQ5); experiment: inhibitors of mouse TRPC4 channel, confirmation, cell-based, second round, Fluo4, HEK293 TRPC4beta/mu-opioid, 1 µM (AID 2637;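 active means calcium signal ratio cut to more than 3 SD under the fully stimulated control mean yet still positive, in both repeats and the primary screen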); conditions: Fluo4 calcium flux, DAMGO, at 1 µM; hits give high values
[7] = molecular target: Short transient receptor potential channel 4 (Mus musculus) (UniProt Q9QUQ5); experiment: TRPC4 positive allosteric modulators, dose response, cell-based, HEK293 TRPC4/mu-opioid, Fluo-4 calcium, EC20 DAMGO (AID 434941;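 active means earlier screen potentiator hit that boosts the TRPC4 ion channel at some dose, with a dose response; inactive means no potentiation, no dose response, or not a prior hit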;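 further: calcium entry triggered by an EC20 dose of DAMGO at the co-expressed mu-opioid receptor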); conditions: HEK293 TRPC4/mu-opioid cells, Fluo-4 calcium fluorescence; series mostly up to 20 µM
[8] = molecular target: Short transient receptor potential channel 4 (Mus musculus) (UniProt Q9QUQ5); experiment: mouse TRPC4 channel inhibitors, dose response, cell-based, HEK293 TRPC4/mu-opioid, Fluo-4 calcium (AID 434942;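 active means primary screen inhibitor hit that blocks the TRPC4 channel at some tested dose, yielding a dose curve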); conditions: HEK293 TRPC4/mu-opioid cells, DAMGO-evoked Fluo-4 calcium ratio; series mostly up to 20 µM
[9] = molecular target: Short transient receptor potential channel 6 (Mus musculus) (UniProt Q61143); experiment: inhibition of mouse TRPC6 channel, confirmation, selectivity assay for TRPC4 inhibitor project, cell-based, HEK293, membrane potential dye, duplicate (AID 434948;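 active means active in primary screen and both duplicates, each dropping signal beyond three positive-control SD with fluorescence still positive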); conditions: HEK293 TRPC6, membrane potential dye fluorescence, at 10 µM; inhibition: hits give high values, stimulated with maximal-effect acetylcholine unless noted; outcome: stimulated with maximal-effect acetylcholine unless noted
Chain of Short transient receptor potential channel 6 (Mus musculus) (Q61143 whole entry, looked up): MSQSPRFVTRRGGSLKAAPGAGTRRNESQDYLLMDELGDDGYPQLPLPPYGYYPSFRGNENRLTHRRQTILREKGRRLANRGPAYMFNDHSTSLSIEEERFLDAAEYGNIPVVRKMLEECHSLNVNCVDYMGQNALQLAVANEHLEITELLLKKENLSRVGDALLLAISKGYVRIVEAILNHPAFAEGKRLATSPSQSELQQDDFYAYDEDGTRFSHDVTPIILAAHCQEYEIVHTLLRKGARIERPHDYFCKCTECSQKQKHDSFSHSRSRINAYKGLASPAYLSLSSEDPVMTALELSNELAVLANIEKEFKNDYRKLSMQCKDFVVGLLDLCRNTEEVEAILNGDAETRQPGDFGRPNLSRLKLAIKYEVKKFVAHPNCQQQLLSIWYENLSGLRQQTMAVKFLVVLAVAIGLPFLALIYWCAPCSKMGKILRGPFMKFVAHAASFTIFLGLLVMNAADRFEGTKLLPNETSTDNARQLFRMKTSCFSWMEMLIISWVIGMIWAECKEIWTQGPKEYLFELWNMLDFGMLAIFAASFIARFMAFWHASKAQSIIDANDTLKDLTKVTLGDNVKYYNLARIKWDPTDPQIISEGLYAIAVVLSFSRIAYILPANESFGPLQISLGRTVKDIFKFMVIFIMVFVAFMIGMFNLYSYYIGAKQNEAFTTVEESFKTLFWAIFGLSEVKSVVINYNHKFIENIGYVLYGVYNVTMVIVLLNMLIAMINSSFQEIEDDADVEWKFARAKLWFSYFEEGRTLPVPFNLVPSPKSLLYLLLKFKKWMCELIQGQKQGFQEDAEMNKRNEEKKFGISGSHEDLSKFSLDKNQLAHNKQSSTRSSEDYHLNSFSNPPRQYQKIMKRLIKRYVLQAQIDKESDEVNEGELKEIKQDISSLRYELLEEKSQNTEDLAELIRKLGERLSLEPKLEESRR

[10] = molecular target: Short transient receptor potential channel 6 (Mus musculus) (UniProt Q61143); experiment: activation of mouse TRPC6 channel, confirmation, selectivity assay for TRPC4 activator project, cell-based, HEK293, membrane potential dye, duplicate (AID 434950;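 active means membrane potential signal rise above negative control mean plus 3 SD in both duplicates, also active in the earlier TRPC4 screen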;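 further: 0% = buffer only wells and 100% = acetylcholine maximal-effect wells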); conditions: HEK293 TRPC6, membrane potential fluorescence, at 10 µM; hits give high values
[11] = molecular target: Short transient receptor potential channel 6 (Mus musculus) (UniProt Q61143); experiment: TRPC6 potentiation by TRPC4 potentiator hits, confirmation, selectivity assay for TRPC4 potentiator project, HEK293 cells, membrane potential dye, duplicate (AID 434952;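 active means compound raising the membrane signal above positive-control mean plus 3 SD in both repeats, and a primary screen hit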); conditions: HEK293 TRPC6, membrane potential dye fluorescence, at 10 µM; maximal acetylcholine added after compound unless noted
[12] = molecular target: Short transient receptor potential channel 4 (Mus musculus) (UniProt Q9QUQ5); experiment: calcium flux activators in TRPC4/5HT1a cells, counter-screen for TRPC4 activator project, cell-based, second counter screen, HEK293 TRPC4/5HT1a, Fluo-4 (AID 434977;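 active means calcium signal rise above buffer-control mean plus 5 SD in both duplicates, and also a hit in the primary screen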;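 further: plate controls were assay buffer for no effect and maximal serotonin response for full effect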); conditions: Fluo-4 calcium flux, at 10 µM; hits give high values
[13] = calcium flux inhibitors in TRPC4/5HT1a cells, confirmation, counter-screen for TRPC4 inhibitor project, cell-based, second counter screen, HEK293 TRPC4/5HT1a, Fluo-4 (AID 434978;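 active means primary screen active whose calcium signal fell more than 3 SD beyond the full-serotonin control mean in both duplicate plates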;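 further: serotonin given first at submaximal then at maximal dose after compound preincubation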); conditions: Fluo-4 calcium flux, at 10 µM; inhibition: hits give high values, serotonin added to trigger calcium flux unless noted; outcome: serotonin added to trigger calcium flux unless noted
[14] = system: TRPC4 (mouse), co-expressed with 5HT1a in HEK293; experiment: calcium flux potentiators in TRPC4/5HT1a cells, confirmation, counter-screen for TRPC4 potentiator project, cell-based, second counter screen, HEK293 TRPC4/5HT1a, Fluo-4 (AID 434979;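 active means signal rise over 3 SD above mean of control wells given weak agonist, in both repeats and first screen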); conditions: Fluo-4 calcium flux, at 10 µM; outcome: serotonin added at its EC20 dose unless noted; potentiation: hits give high values, serotonin added at its EC20 dose unless noted
[15] = calcium flux activation in mu-opioid HEK293 cells, confirmation, counter-screen for TRPC4 activator project, cell-based, HEK293 mu-opioid receptor line (AID 449723;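 active means hit in primary screen, with calcium signal over 5 SD above buffer well mean in both duplicates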;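 further: counter screen cells carry the mu-opioid receptor alone and lack TRPC4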); conditions: Fluo-4 calcium fluorescence, at 10 µM; hits give high values
[16] = calcium flux enhancement in mu-opioid HEK293 cells, confirmation, counter-screen for TRPC4 allosteric potentiator project, cell-based, HEK293 mu-opioid receptor line (AID 449724;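 active means calcium signal rise more than 3 SD above the low-dose agonist control mean, in both duplicate plates and the primary screen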); conditions: Fluo-4 calcium flux, at 10 µM; compound added before EC20 DAMGO stimulus unless noted

Measured: activation

COc1ccc(CNCCc2c[nH]c3ccccc23)c(OC)c1C
active: [1] 151% | [10] 63.5% | [12] 13.6%
inactive: all other assays above

CCN1CCN(Cc2cc(Br)cc(Br)c2O)CC1
active: [1] 221% | [2] 133% | [10] 38.5% | [12] 70.3%
inactive: all other assays above

COc1ccccc1CC(=O)N1CCN(CCc2ccccc2)CC1
active: [1] 79% | [10] 48.5% | [12] 13.4%
inactive: all other assays above
